Assay results as given in article PMC5540273 (PLoS ONE, 2017).

tested on: RIPK5; conditions: concentration: 1 μM, replicates: in singlicate; n = 1
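Note: KINOMEscan kinase panel screen.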

SMILES | %Inh [%]
Cl.O=S(=O)(c1cccc(F)c1)c1ccc(Nc2ncnc3cc(Br)sc23)cc1Cl [GSK306886] | 16
O=C(NCCCN1CCCC1=O)c1cnc(NCc2cc(Cl)ccc2Cl)nc1NC1CCNCC1 | 0
Cl.Cn1ccc(-c2cccc(Nc3ccnc4cc(-c5nccs5)ccc34)c2)n1 [GW525701] | 0
CC(C)(C)OC(=O)NC1CCCN(c2cc(-c3ccc4c(N)n[nH]c4c3)nc(N)n2)C1 (stereo not drawn) [GSK2286096] | 0
Cn1ccc2ncnc(Nc3ccc(Oc4cccc(Cl)c4)c(Cl)c3)c21 | 40
O=C(Nc1ccccc1)Nc1ccc(Oc2ccc3nccn3n2)cc1 | 0
CSc1nn2c(=O)cc(N3CCOCC3)nc2n1Cc1cccc(Cl)c1Cl [GSK2347225] | 0
COC(=O)c1cccc(NC(=O)NCCNc2ccnc(Nc3ccc(F)cc3)n2)c1 [GSK1379883] | 0
CCn1c(-c2ccncc2)nc2cnccc21 [SB-735216] | 14
Fc1cccc(COc2ccc(Nc3ncnc4cc[nH]c34)cc2Cl)c1 | 33
O=C(Nc1n[nH]c2nc(-c3ccco3)c(Br)cc12)c1ccc(CN2CCCC2)cc1.O=C(O)[C@H](O)[C@@H](O)C(=O)O [SB-742352] | 0
CCC(CC)(CC)n1cnc2c(N)ncnc21 [SKF-97620] | 25
O=C(CCO)NCCn1ccc2ncnc(Nc3ccc(Oc4cccc(C(F)(F)F)c4)c(Cl)c3)c21 | 0
OCCOCCn1ccc2ncnc(Nc3ccc(Oc4cccc(Cl)c4)c(Cl)c3)c21 | 0
Clc1cccc(-c2nc(Nc3ccncc3)c3ccccc3n2)c1 [GW873004] | 0
COc1ccc(NC(=O)c2ccc(-c3cc(-c4nnc(C)o4)ccc3C)cc2)cc1 [GW595885] | 0
O=C(Nc1ccccc1F)NC1CCN(c2ccnc(Nc3ccc(F)cc3)n2)C1 (stereo not drawn) [GSK1379722] | 0
Nc1nc(-c2ccc3c(N)n[nH]c3c2)cc(N2CCCCC2)n1 [GSK2228768] | 0

SMILES | %Inh [%]
CN1CCC(n2cnc(-c3ccc(F)cc3)c2-c2ccnc(NC3CCNCC3)n2)CC1 [SB-229482] | 7
Clc1cc(Nc2ncnc3cc[nH]c23)ccc1OCc1ccccn1 | 31
COc1cc2c(Nc3cccc(NC(=O)c4ccccc4)c3)ncnc2cc1OCCCN1CCOCC1 [GSK223810] | 8
CCc1nc(-c2cccc(N(C)S(=O)(=O)c3ccccc3)c2)c(-c2ccnc(Nc3ccc(N4CCN(C(C)=O)CC4)nc3)n2)s1 [GSK1645895] | 10
Cc1ccc(O)cc1Nc1cc(C(F)(F)F)nc2ccc(-c3ccncc3)cc12 [GW630823] | 15
c1ccc(-c2ccc3c(-c4ccnc(Nc5ccc6c(c5)OCCO6)n4)cnn3n2)cc1 [GW818941] | 0
CSc1ccc(NC2=C(c3ccccc3Cl)C(=O)NC2=O)cc1 [SB-342411] | 0
CS(=O)(=O)CCNCc1ccc(-c2ccc3ncnc(Nc4ccc(OCc5ccccc5)c(Cl)c4)c3c2)o1.Cl [GW574783] | 0
COc1cc2ncnc(Nc3ccc(OCc4ccccc4Br)c(Cl)c3)c2cc1OC.Cl [GI261590] | 0
CC(C)N1CCC(n2cnc(-c3ccc(F)cc3)c2-c2ccnc(N)n2)CC1 [SB-223132] | 0
Cn1cc(-c2ccc3c(c2)CCN3C(=O)Cc2cccc(C(F)(F)F)c2)c2c(N)ncnc21 [GSK2606414] | 9
COc1ccc(Nc2nccc(N3CCC(NC(=O)c4cccc(NC(C)=O)c4)C3)n2)cc1 (stereo not drawn) [GSK1379732] | 0
Nc1nc(-c2ccc3c(N)n[nH]c3c2)cc(N2CCC[C@@H](C(=O)Nc3ccccc3)C2)n1.O=C(O)C(F)(F)F.O=C(O)C(F)(F)F [GSK2288359] | 3
CN1c2ccc(-c3ccc(C(=O)NCCO)cc3)cc2-c2[nH]ncc2S1(=O)=O | 27
N#Cc1ccc(Oc2ccc(Nc3ncnc4cc[nH]c34)cc2Cl)cc1 | 6
Cl.c1ccc(Cn2ncc3cc(Nc4ncnc5ccccc45)ccc32)cc1 [GW273749] | 6
Nc1nccc2scc(-c3ccc4c(c3)CCN4C(=O)Cc3cc(F)ccc3F)c12 [GSK2587663] | 0
Nc1nc(-c2cccnc2)c(-c2ccnc3ccccc23)s1 [GW684083] | 2
